Measured values: PubChem BioAssay (Tox21)
Several values for one entry are separate records, joined by “and”; a condition that tells them apart may be missing. Equal values may be shown once. Inconclusive results are not listed. Entries that show only a call come without a potency. Activity calls are given as the source filed them. Unless noted, calls come from the whole dose curve; as a rule, active = well fitted curve in the direction sought with a large enough effect in the repeat runs; inconclusive = weak or mixed curves; inactive = no such curve, though single readings can be large; an effect the other way counts as inactive or inconclusive.

Key:
[1] = qHTS assay to test for compound auto fluorescence at 535 nm (green) in HEK293 cells (AID 720680)
[2] = qHTS assay to test for compound auto fluorescence at 460 nm (blue) in HEK293 cell free culture (AID 720681)
How it was run: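 Test compounds were pinned into cell-free culture medium (DMEM with 10% FBS) and fluorescence was read directly at Ex/Em 405/460 nm. Signals were expressed as fluorescence equivalents of triamterene, with DMSO vehicle as control.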

[3] = qHTS assay to test for compound auto fluorescence at 535 nm (green) in HEK293 cell free culture (AID 720682)
How it was run: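 DMEM + 10% FBS, cell-free; cpd or DMSO pinned in; Ex485/Em535 read; output as fluorescein-equivalent signal.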

[4] = qHTS assay to test for compound auto fluorescence at 590 nm (red) in HEK293 cell free culture (AID 720683)
How it was run: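 Tox21 10K library compounds were pinned into cell-free DMEM with 10% FBS and fluorescence was read at excitation 540 nm. Activity is expressed as Rose Bengal sodium equivalency.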

[5] = qHTS assay to test for compound auto fluorescence at 590 nm (red) in HepG2 cell free culture (AID 720684)
How it was run: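 Readout: intrinsic compound fluorescence at 590 nm emission after 540 nm excitation, scaled to Rose Bengal sodium. Matrix was cell-free MEM with 10% FBS; DMSO vehicle wells served as control.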

[6] = qHTS assay to test for compound auto fluorescence at 460 nm (blue) in HepG2 cell free culture (AID 720685)
How it was run: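 Cell-free plates of MEM plus 10% FBS received 23 nL compound or DMSO vehicle; blue-channel (405/460 nm) intensity scored against triamterene as reference fluorophore.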

[7] = qHTS assay to test for compound auto fluorescence at 535 nm (green) in HepG2 cell free culture (AID 720686)
[8] = qHTS assay to test for compound auto fluorescence at 460 nm (blue) in HepG2 cells (AID 720687)
How it was run: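 Cells (2,000/well in MEM with 10% FBS) attached overnight at 37 C, then were exposed to compound or DMSO for 1 hr at 37 C, 5% CO2. Fluorescence read at Ex/Em 405/460 nm, expressed as triamterene-equivalent signal.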

[9] = qHTS assay to identify small molecule antagonists of the glucocorticoid receptor (GR) signaling pathway - cell viability counter screen (AID 720693); note: nearly all actives have a fitted effect of over 55% in size; note: potency is the fitted concentration of half-maximal effect
[10] = qHTS assay for identifying genotoxic compounds that show differential cytotoxicity against isogenic chicken DT40 cell lines with known DNA damage response pathways - wild type cell line (AID 743012); note: nearly all actives have a fitted effect of over 60% in size; note: potency is the fitted concentration of half-maximal effect
How it was run: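 Luminescent ATP viability signal (CellTiter-Glo, 30 min RT) recorded after wild type DT40 cells were incubated with compounds for 40 h at 37 C/5% CO2.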

[11] = qHTS assay for identifying genotoxic compounds that show differential cytotoxicity against isogenic chicken DT40 cell lines with known DNA damage response pathways - Rev3 mutant cell line (AID 743014); note: nearly all actives have a fitted effect of over 55% in size; note: potency is the fitted concentration of half-maximal effect
[12] = qHTS assay for identifying genotoxic compounds that show differential cytotoxicity against isogenic chicken DT40 cell lines with known DNA damage response pathways - Rad54/Ku70 mutant cell line (AID 743015); note: nearly all actives have a fitted effect of over 60% in size; note: potency is the fitted concentration of half-maximal effect
[13] = qHTS assay to identify small molecule antagonists of the androgen receptor (AR) signaling pathway - cell viability counter screen (AID 743033; note: nearly all actives have a fitted effect of over 45% in size; note: potency is the fitted concentration of half-maximal effect)
[14] = molecular target: Androgen receptor (Homo sapiens) (UniProt P10275); test: qHTS assay to identify small molecule agonists of the androgen receptor (AR) signaling pathway using the MDA cell line (AID 743040; note: nearly all actives have a fitted effect of over 20% in size)
How it was run: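 Agonist activity is measured as luciferase luminescence in human MDA-kb2 cells whose MMTV reporter responds to both AR and GR. Compounds in DMSO incubate 16 h at 37C, 0% CO2, and ONE-Glo is read after 30 min.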

[15] = qHTS assay to identify small molecule antagonists of the androgen receptor (AR) signaling pathway using the MDA cell line - cell viability counter screen (AID 743041; note: nearly all actives have a fitted effect of over 45% in size; note: potency is the fitted concentration of half-maximal effect)
How it was run: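 qHTS viability read-out; MDA-kb2 AR-luc; R1881-stimulated; 16 h exposure at 37C, 0% CO2; CellTiter-Fluor, 30 min; fluorescence intensity.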

[16] = molecular target: Androgen receptor (Homo sapiens) (UniProt P10275); test: qHTS assay to identify small molecule agonists of the androgen receptor (AR) signaling pathway (AID 743036; active = well fitted activation curve with a large enough effect in the signal ratio in the repeat runs, with a control signal flat, not every such curve was filed as active; the % refers to the signal ratio)
How it was run: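 Screening used 2,000 AR-bla HEK293 cells per well, treated 16 h at 37C with test compounds in DMSO alongside positive and DMSO-only controls; beta-lactamase activity was then read by LiveBLAzer B/G FRET fluorescence after 2 h at room temperature.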

Sequence of Androgen receptor (Homo sapiens) (P10275 whole entry, looked up): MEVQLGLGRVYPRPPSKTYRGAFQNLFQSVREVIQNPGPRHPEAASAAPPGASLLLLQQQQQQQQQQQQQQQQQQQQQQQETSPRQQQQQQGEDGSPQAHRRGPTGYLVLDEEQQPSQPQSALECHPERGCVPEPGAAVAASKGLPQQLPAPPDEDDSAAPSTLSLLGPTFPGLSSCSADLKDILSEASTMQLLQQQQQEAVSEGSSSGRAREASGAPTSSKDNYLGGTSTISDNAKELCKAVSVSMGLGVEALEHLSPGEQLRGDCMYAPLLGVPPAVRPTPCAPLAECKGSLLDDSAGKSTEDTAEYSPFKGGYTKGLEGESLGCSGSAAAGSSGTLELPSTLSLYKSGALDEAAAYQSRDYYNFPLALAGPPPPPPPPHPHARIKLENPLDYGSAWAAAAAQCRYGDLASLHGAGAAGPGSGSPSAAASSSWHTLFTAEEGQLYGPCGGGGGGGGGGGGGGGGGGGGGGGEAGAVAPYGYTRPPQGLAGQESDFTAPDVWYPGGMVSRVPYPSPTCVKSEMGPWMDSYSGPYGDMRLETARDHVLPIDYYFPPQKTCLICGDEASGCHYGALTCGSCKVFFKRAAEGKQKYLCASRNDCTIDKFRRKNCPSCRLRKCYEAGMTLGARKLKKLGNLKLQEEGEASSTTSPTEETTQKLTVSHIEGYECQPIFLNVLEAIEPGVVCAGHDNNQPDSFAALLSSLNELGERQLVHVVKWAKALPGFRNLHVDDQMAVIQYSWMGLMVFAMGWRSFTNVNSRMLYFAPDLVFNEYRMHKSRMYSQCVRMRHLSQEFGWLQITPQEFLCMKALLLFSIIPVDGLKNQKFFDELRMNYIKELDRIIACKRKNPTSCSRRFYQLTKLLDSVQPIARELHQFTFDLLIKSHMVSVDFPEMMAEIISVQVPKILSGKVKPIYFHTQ

SMILES | outcome [1] | Potency [2] | outcome [3] | Potency [4] | Potency [5] | Potency [6] | Potency [7] | Potency [8] | Potency [9] | Potency [10] | Potency [11] | Potency [12] | Potency [13] | Potency [14] | Potency [15] | Potency [16]
C[C@@H](NCCCc1cccc(C(F)(F)F)c1)c1cccc2ccccc12 | inactive | inactive | inactive | inactive | inactive | inactive | inactive | inactive | 13.4 µM (active) | 5.31 µM (active) | 5.96 µM (active) | 5.96 µM (active) | 19 µM (active) | inactive | inactive | 
O=[N+]([O-])c1cc(Cl)c(Cl)c(Cl)c1Cl | inactive | inactive | inactive | inactive | inactive | inactive | inactive | inactive | inactive | inactive | inactive | inactive | inactive |  | inactive | 
CCOc1nc2cccc(C(=O)OC(C)OC(=O)OC3CCCCC3)c2n1Cc1ccc(-c2ccccc2-c2nn[nH]n2)cc1 (stereo unspecified) | inactive | inactive | inactive | inactive | inactive | inactive | inactive | inactive | 38.9 µM (active) | 34.3 µM (active) | 19.3 µM (active) | 17.2 µM (active) | 30.9 µM (active) |  |  | 
CCCCCCCC[P+](CCCCCCCC)(CCCCCCCC)CCCCCCCC | inactive | inactive | inactive | inactive | inactive | inactive | inactive | inactive | 6.13 µM (active) | 5.42 µM (active) | 5.42 µM (active) | 5.42 µM (active) | 0.971 µM (active) |  | 6.08 µM (active) | 
CC(C)c1ccc2c(c1)CC[C@H]1[C@](C)(CN)CCC[C@]21C | inactive | inactive | inactive | inactive | inactive | inactive | inactive | inactive | 38.9 µM (active) | 5.45 µM (active) | 6.11 µM (active) | 5.45 µM (active) | 21.9 µM (active) |  | 24.3 µM (active) | 
CCCCN1CCCC[C@H]1C(=O)Nc1c(C)cccc1C | inactive | inactive | inactive | inactive | inactive | inactive | inactive | inactive | inactive | inactive | inactive | inactive | inactive | inactive | inactive | inactive
Oc1ccc2cc(SSc3ccc4cc(O)ccc4c3)ccc2c1 | inactive | inactive | inactive | inactive | inactive | inactive | inactive | inactive | inactive | 24.3 µM (active) | 19.4 µM (active) and 21.7 µM (active) | 24.4 µM (active) and 27.3 µM (active) |  |  | inactive | 
O=C(Nc1ccc(Oc2ccc(Cl)cc2)c(Cl)c1)c1cc(I)cc(I)c1O | inactive | inactive | inactive | inactive | inactive | inactive | inactive | inactive | 6.01 µM (active) |  |  | inactive | inactive |  | inactive | 
